Mcl1-Bid inh: Mcl-1/Bid binding inhibitors, primary screen, biochemical, TR-FRET, 1536-well | TR-FRET Mcl-1/Bid-Dy647 peptide binding | inhibition, % at 21.7 µM | actives 0.97% (n = 220,000);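 active means compounds that cut the binding signal by more than half at the single screening dose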;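 further: His-tagged Mcl-1 with europium anti-His antibody binding Bid BH3 peptide; 0% = Mcl-1 plus peptide wells and 100% = peptide-only wells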
Target sequence (Q07820 whole entry, looked up): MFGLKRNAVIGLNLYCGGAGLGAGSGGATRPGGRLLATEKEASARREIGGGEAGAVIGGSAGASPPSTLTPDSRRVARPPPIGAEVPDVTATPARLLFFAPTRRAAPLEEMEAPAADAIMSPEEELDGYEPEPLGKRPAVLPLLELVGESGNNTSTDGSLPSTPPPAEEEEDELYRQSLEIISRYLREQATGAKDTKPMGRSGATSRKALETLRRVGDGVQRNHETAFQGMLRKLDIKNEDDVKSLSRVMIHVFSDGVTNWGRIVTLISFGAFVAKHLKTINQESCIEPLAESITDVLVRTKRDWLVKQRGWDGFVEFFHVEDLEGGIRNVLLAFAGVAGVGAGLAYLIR
Mcl1-Noxa inh: Mcl-1/Noxa binding inhibitors, primary screen, biochemical, TR-FRET, 1536-well; actives 1.5% (n = 220,000); TR-FRET Mcl-1/Noxa peptide binding, 2 h; AID 1022, 2008; inhibition, % at 21.7 µM; Induced myeloid leukemia cell differentiation protein Mcl-1 (Homo sapiens), Q07820;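 active means compounds that cut the protein-peptide binding signal by more than 50% relative to plate controls in a single-dose test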;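 further: His-tagged Mcl-1 with rhodamine Noxa BH3 peptide and terbium anti-His antibody; 0% = Mcl-1 plus Noxa peptide wells and 100% = peptide-only wells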
zVAD death inh: inhibitors of zVAD-triggered necroptosis, primary screen, L929 cells | L929 zVAD necroptosis rescue, ATP luminescence, 24 h; with zVAD 60 µM | viability rescue, % at 10 µM | actives 0.38% (n = 220,000);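 active means activation, scaled between plate controls, above about 75%, limit read from the data; inactive means activation under that limit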;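 further: 0% = zVAD with DMSO and 100% = DMSO alone without zVAD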
Bim-Mcl-1: inhibitors of Bim peptide binding to Mcl-1, primary screen, biochemical, bead-based flow cytometry, multiplex. Induced myeloid leukemia cell differentiation protein Mcl-1 (Homo sapiens), Q07820. AID 1009, 2008. inhibition, % at 10 µM. Bim peptide-Mcl-1 binding. actives 0.1% (n = 190,000); in the data active means inhibition above about 40%;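 further: 0% = no compound tracer wells and 100% = peptide blocker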
TNF death inh: inhibitors of TNF-alpha triggered necroptosis, primary screen, cell-based, Jurkat FADD-/-, single concentration. Jurkat FADD-/- TNF necroptosis rescue, ATP luminescence, 24 h; 0 = TNF only, 100 = no-TNF cells. activation (protection from cell death), % at 10 µM. actives 0.068% (n = 220,000);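 active means activation, meaning protection from cell death, of at least 50% relative to plate controls; inactive means activation below 50%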;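 further: necroptosis triggered by 40 ng/mL TNF-alpha added together with compound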
m-calpain inh: inhibitors of pig calpain II, primary screen, biochemical, fluorogenic peptide substrate, 1536-well | actives 0.37% (n = 220,000) | inhibition, % at 16 µM | purified calpain II, 30 min;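 active means inhibition above about 50%, limit read from the data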
* marks the source's active call; other numbers are inactive results. Sampled rows, rich in hits. Any-hit rate of the full collection: about 2.8%.

What do the screens show for `c1ccc(-c2cn(-c3ccccc3)c3ncnc(N4CCCCC4)c23)cc1`?
Mcl1-Bid inh: -29; Mcl1-Noxa inh: 21; zVAD death inh: 0; Bim-Mcl-1: -3; TNF death inh: 0; m-calpain inh: 53*

What do the screens show for `Clc1ccc(CSc2ccc(-c3cccnc3)nn2)cc1`?
Mcl1-Bid inh: 9; Mcl1-Noxa inh: 6; zVAD death inh: 0; Bim-Mcl-1: 0; TNF death inh: 2; m-calpain inh: 28

How did COCCCN1CC23C=CC(O2)C(C(=O)O)C3C1=O (centres undefined) do in these assays?
Mcl1-Bid inh: -18; Mcl1-Noxa inh: 7; zVAD death inh: -1; Bim-Mcl-1: 0; TNF death inh: 1; m-calpain inh: 7

How did O=C(CSc1nc2cc([N+](=O)[O-])ccc2n1-c1ccccc1)NCc1ccc2c(c1)OCO2 do in these assays?
Mcl1-Bid inh: 3; Mcl1-Noxa inh: 58*; zVAD death inh: -1; Bim-Mcl-1: 4; TNF death inh: -1; m-calpain inh: -4

How did C=CCn1c(=NC(=O)c2ccc(S(=O)(=O)N3CCCc4ccccc43)cc2)sc2cc(S(N)(=O)=O)ccc21 do in these assays?
Mcl1-Bid inh: -1; Mcl1-Noxa inh: 54*; zVAD death inh: 0; Bim-Mcl-1: -4; TNF death inh: 0; m-calpain inh: -62

Results for COc1ccc(CN2C(=O)c3cccnc3C2Nc2cc(Cl)c(OC)cc2OC)cc1 (centres undefined) ?
Mcl1-Bid inh: 90*; Mcl1-Noxa inh: 39; zVAD death inh: 1; Bim-Mcl-1: -5; TNF death inh: -1; m-calpain inh: 4

What do the screens show for `CC(NCc1ccc(S(N)(=O)=O)cc1)C(=O)N1c2ccccc2CC1C` (centres undefined)?
Mcl1-Bid inh: 9; Mcl1-Noxa inh: -3; zVAD death inh: 0; TNF death inh: 0; m-calpain inh: -3

What do the screens show for `COc1ccc(NC(=S)N2CCN(C(=O)c3ccccc3)CC2)cc1`?
Mcl1-Bid inh: -44; Mcl1-Noxa inh: -1; zVAD death inh: -1; Bim-Mcl-1: 0; TNF death inh: 2; m-calpain inh: -7

How did COc1cc(/C=N/NC(=O)c2ccc(CSc3nncn3C)cc2)ccc1OCC(=O)N1CC(C)OC(C)C1 (centres undefined) do in these assays?
Mcl1-Bid inh: -1; Mcl1-Noxa inh: 4; zVAD death inh: 1; Bim-Mcl-1: -1; TNF death inh: 0; m-calpain inh: -4

Results for CC(C)Nc1ccc(Nc2ccnc3cc4ccccc4cc23)cc1 ?
Mcl1-Bid inh: -33; Mcl1-Noxa inh: 68*; zVAD death inh: -3; TNF death inh: -30; m-calpain inh: -1

Results for CCOC(=O)c1c(-c2ccccc2)csc1NC(=O)C1CCCO1 (centres undefined) ?
Mcl1-Bid inh: -11; Mcl1-Noxa inh: 6; zVAD death inh: 0; Bim-Mcl-1: -13; TNF death inh: -2; m-calpain inh: -27

How did Cc1cc(N)ccc1-n1c(C)ccc1C do in these assays?
Mcl1-Bid inh: -204; Mcl1-Noxa inh: 26; zVAD death inh: 1; Bim-Mcl-1: 0; TNF death inh: 1; m-calpain inh: 8

How did O=C(Nc1cccc(S(=O)(=O)NC2=NCCCCC2)c1)c1cc(-c2ccco2)nc2ccccc12 do in these assays?
Mcl1-Bid inh: 12; Mcl1-Noxa inh: 97*; zVAD death inh: 1; TNF death inh: -2; m-calpain inh: -61

What do the screens show for `Oc1ccc(C2Nc3cccc4cccc(c34)N2)c(O)c1`?
Mcl1-Bid inh: 19; Mcl1-Noxa inh: 103*; zVAD death inh: 0; Bim-Mcl-1: 7; TNF death inh: -4; m-calpain inh: -174

How did Cc1sc(NC(=O)c2cc(-c3ccc(Cl)cc3)nc3ccccc23)c(C(N)=O)c1C do in these assays?
Mcl1-Bid inh: 77*; Mcl1-Noxa inh: 77*; zVAD death inh: 0; Bim-Mcl-1: 1; TNF death inh: -1; m-calpain inh: -50

What do the screens show for `COc1ccc(/C=C2\SC(=O)N(CC(=O)NNC(=O)c3ccccc3O)C2=O)cc1`?
Mcl1-Bid inh: 48; Mcl1-Noxa inh: 53*; zVAD death inh: 1; Bim-Mcl-1: -2; TNF death inh: 1; m-calpain inh: -50

Results for CC(=O)N(Cc1ccco1)c1nc(C(=O)Nc2ccc(Cl)cc2)c(C)s1 ?
Mcl1-Bid inh: -1; Mcl1-Noxa inh: 7; zVAD death inh: 1; Bim-Mcl-1: -5; TNF death inh: 9; m-calpain inh: 8

How did C=C(C)C(=O)Nc1cccc(C2=NOC3(C2)C[C@H](C(N)=O)N(C(=O)CC)C3)c1 (some centres undefined) do in these assays?
Mcl1-Bid inh: -34; Mcl1-Noxa inh: 69*; zVAD death inh: 0; TNF death inh: 1; m-calpain inh: 15

How did Cc1nc(NC(=O)/C=C/c2ccco2)sc1C do in these assays?
Mcl1-Bid inh: -16; Mcl1-Noxa inh: 58*; zVAD death inh: -1; Bim-Mcl-1: -2; TNF death inh: -4; m-calpain inh: 21

Results for CSc1nc(=S)c2[nH]c(=S)[nH]c2[nH]1 ?
Mcl1-Bid inh: -61; Mcl1-Noxa inh: 51*; zVAD death inh: 0; TNF death inh: 0; m-calpain inh: 15

How did COc1ccc(NC(=O)CN2CCC(C(N)=O)(N3CCCCC3)CC2)c(OC)c1 do in these assays?
Mcl1-Bid inh: 6; Mcl1-Noxa inh: -3; zVAD death inh: 2; Bim-Mcl-1: 4; TNF death inh: 1; m-calpain inh: -14

What do the screens show for `CCOc1ccc(/C=N/NC(=O)c2nnn(-c3nonc3N)c2COc2ccc(F)cc2)cc1`?
Mcl1-Bid inh: -22; Mcl1-Noxa inh: 9; zVAD death inh: 0; TNF death inh: 3; m-calpain inh: -68

What do the screens show for `CCOc1cc(/C=C2\SC(=O)N=C2N)ccc1O`?
Mcl1-Bid inh: -49; Mcl1-Noxa inh: 52*; zVAD death inh: 1; Bim-Mcl-1: 8; TNF death inh: -1; m-calpain inh: 2

Results for COc1cccc2cc(-c3cn4ccc(C)cc4n3)c(=O)oc12 ?
zVAD death inh: -1; TNF death inh: -2

Results for CCCCc1[nH]nc2c1C1(C(=O)N(CC)c3ccccc31)C(C#N)=C(N)O2 (centres undefined) ?
Mcl1-Bid inh: 0; Mcl1-Noxa inh: 106*; zVAD death inh: 0; Bim-Mcl-1: -2; TNF death inh: -1; m-calpain inh: -11

Results for CC(C1CC2CCC1C2)n1c(-c2cccs2)n[nH]c1=S (centres undefined) ?
Mcl1-Bid inh: -68; Mcl1-Noxa inh: -42; zVAD death inh: 0; TNF death inh: 1; m-calpain inh: 16

What do the screens show for `O=C(CN1C(=O)c2ccccc2C1=O)OCC(=O)N1CCc2ccccc2C1`?
Mcl1-Bid inh: -43; Mcl1-Noxa inh: 1; zVAD death inh: 1; Bim-Mcl-1: -8; TNF death inh: 0; m-calpain inh: -24
